Source: PubChem BioAssay AID1159580 (chemical genetic matrix, 2015)
Several values for one entry are separate records, joined by “and”; a condition that tells them apart may be missing. Equal entries are not always repeated. About 2,000 (36%) of roughly 5,500 compounds were called active. Roughly 18% stayed inconclusive and do not appear here. Rule as the data show it: active = normalized growth mostly below about 0.91 (no sharp cut-off); inconclusive = no clear call, values can overlap the other calls; inactive = mostly above about 0.92. The list shows a part of the results.

Experiment: chemical genetic growth profiling, strain panel (AID 1159580);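 also: tested at 20 µM; growth read once vehicle control cultures reached saturation at 30 °C; 1 = growth at the plate median or of vehicle wells; lower values mean less growth of the strain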
Conditions: S. cerevisiae deletion strains, growth OD

Measured: normalized growth

CCc1cc(C(N)=S)ccn1
inactive: locus YAL021C, strain ccr4, active compounds read low 1 | locus YAL026C, strain drs2, active compounds read low 1 | locus YAL030W, strain snc1, active compounds read low 0.994 | locus YBL061C, strain skt5, active compounds read low 1.01 | locus YBR009C, strain hhf1, active compounds read low 1 | locus YBR021W, strain FUR4, active compounds read low 1.06 | locus YBR023C, strain chs3, active compounds read low 1.02 | locus YBR171W, strain sec66, active compounds read low 1 | locus YBR229C, strain ROT2, active compounds read low 0.953 | locus YBR231C, strain swc5, active compounds read low 1.04 | locus YBR279W, strain paf1, active compounds read low 1 | locus YCL011C, strain gbp2, active compounds read low 1.01 | locus YCL016C, strain dcc1, active compounds read low 1 | locus YCL061C, strain MRC1, active compounds read low 1.01 | locus YCL069W, strain vba3, active compounds read low 0.991 | locus YCR088W, strain abp1, active compounds read low 1 | locus YDL005C, strain med2, active compounds read low 1 | locus YDL035C, strain GPR1, active compounds read low 1.01 | locus YDL040C, strain nat1, active compounds read low 0.998 | locus YDL074C, strain BRE1, active compounds read low 0.991 | locus YDL101C, strain DUN1, active compounds read low 0.981 | locus YDL134C, strain PPH21, active compounds read low 0.985 | locus YDL185W, strain tfp1, active compounds read low 0.976 | locus YDL192W, strain arf1, active compounds read low 0.981 | locus YDR001C, strain nth1, active compounds read low 1 | locus YDR069C, strain doa4, active compounds read low 0.978 | locus YDR101C, strain arx1, active compounds read low 0.93 | locus YDR137W, strain rgp1, active compounds read low 1.02 | locus YDR150W, strain NUM1, active compounds read low 0.983 | locus YDR159W, strain sac3, active compounds read low 0.953 | locus YDR162C, strain NBP2, active compounds read low 1 | locus YDR195W, strain ref2 0.979 | locus YDR297W, strain sur2, active compounds read low 1 | locus YDR318W, strain mcm21, active compounds read low 1 | locus YDR334W, strain swr1, active compounds read low 1.01 | locus YDR335W, strain msn5, active compounds read low 0.996 | locus YDR388W, active compounds read low 0.995 | locus YDR392W, strain spt3, active compounds read low 0.938 | locus YDR502C, strain sam2, active compounds read low 0.98 | locus YEL003W, strain gim4, active compounds read low 0.998 | locus YEL037C, strain rad23, active compounds read low 0.999 | locus YEL061C, strain CIN8 (second series), active compounds read low 0.994 | locus YEL061C, strain CIN8, active compounds read low 0.959 | locus YER015W, strain faa2, active compounds read low 1.01 | locus YER016W, strain bim1, active compounds read low 0.957 | locus YER110C, active compounds read low 0.98 | locus YER111C, strain swi4, active compounds read low 0.996 | locus YER155C, strain BEM2 (second series), active compounds read low 0.943 | locus YER155C, strain BEM2, active compounds read low 0.99 | locus YER167W, strain BCK2, active compounds read low 0.994 | locus YFR010W, strain ubp6, active compounds read low 1 | locus YGL078C, strain dbp3, active compounds read low 0.986 | locus YGL086W, strain mad1, active compounds read low 0.964 | locus YGL167C, strain pmr1, active compounds read low 1 | locus YGL173C, strain kem1, active compounds read low 0.995 | locus YGL227W, strain vid30, active compounds read low 1.01 | locus YGL240W, strain doc1, active compounds read low 0.978 | locus YGL248W, strain PDE1, active compounds read low 0.989 | locus YGL253W, strain hxk2, active compounds read low 1.01 | locus YGR135W, strain pre9, active compounds read low 1.05 | locus YGR252W, strain gcn5, active compounds read low 1.14 | locus YHR013C, strain ard1, active compounds read low 1.05 | locus YHR027C, strain rpn1, active compounds read low 1.01 | locus YHR030C, strain SLT2, active compounds read low 0.997 and 1.11 | locus YHR079C, strain IRE1 (second series), active compounds read low 0.993 | locus YHR079C, strain IRE1, active compounds read low 1.08 | locus YHR094C, strain hxt1, active compounds read low 0.987 | locus YHR129C, strain ARP1, active compounds read low 0.991 | locus YHR142W, strain chs7, active compounds read low 1.02 | locus YHR200W, strain rpn10, active compounds read low 0.98 | locus YIL066C, strain RNR3, active compounds read low 0.965 | locus YIL073C, strain SPO22, active compounds read low 1.08 | locus YIL125W, strain kgd1, active compounds read low 0.981 | locus YIR030C, strain dcg1, active compounds read low 0.99 | locus YJL092W, strain hpr5, active compounds read low 1.01 | locus YJL095W, strain BCK1 (second series), active compounds read low 1 | locus YJL095W, strain BCK1, active compounds read low 0.964 and 1.07 | locus YJL115W, strain asf1, active compounds read low 1.01 | locus YJL129C, strain trk1, active compounds read low 1.03 | locus YJL134W, strain LCB3, active compounds read low 0.991 | locus YJL154C, strain vps35, active compounds read low 0.995 | locus YJL164C, strain tpk1, active compounds read low 1.02 | locus YJL166W, strain qcr8, active compounds read low 1.04 | locus YJL168C, strain set2, active compounds read low 0.991 | locus YJL187C, strain SWE1 (second series), active compounds read low 0.941 | locus YJL187C, strain SWE1, active compounds read low 1.01 | locus YJR043C, strain POL32, active compounds read low 0.983
